We go through ten molecules from PubChem BioAssay (NCATS).

Several values for one entry are separate records, joined by “and”; a condition that tells them apart may be missing. Equal entries are not always repeated. Records with an inconclusive call do not appear. Values without a mark were called inactive. Activity calls are given as the source filed them. Calls come from the whole dose curve; as a rule, active = well fitted curve in the direction sought with a large enough effect; inconclusive = small, poorly fitted or top-dose-only effect, or another doubt; inactive = no such curve, though single readings can be large; an effect the other way counts as inactive or inconclusive.

Assay [1] can be described thus: Viability qHTS for spleen associated tyrosine kinase inhibitor (SYKi) naive MV4-11 cells (AID 1963823). Note: nearly all actives have a fitted effect of over 40% in size. In a few lines: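 SYK inhibitor-naive MV4-11 cells, 500 per well, exposed to compounds for 72 hr at 37 C, 5% CO2. Viability read as CellTiter-Glo luminescence after 10 min at room temperature.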
Assay [2] in a line: Viability qHTS for spleen associated tyrosine kinase inhibitor (SYKi) drug resistant MV4-11 cells (AID 1963824). Note: nearly all actives have a fitted effect of over 35% in size. In a few lines: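 SYK-inhibitor-resistant MV4-11 AML cells were seeded at 500 per well onto compound and cultured 72 hours (37 °C, 5% CO2). CellTiter-Glo was then added, and after 10 min at room temperature, luminescence gave viability.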
In general terms: In qHTS, concentration-response curves come from the screen itself.

Assay [3] can be described thus: Cellular viability qHTS for adrenocortical cancer (ACC) cell line NCI-H295R (AID 1963990). Note: nearly all actives have a fitted effect of over 60% in size. In a few lines:
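Adrenocortical carcinoma cells, suspended at 300 000 cells/mL in serum-free DMEM plus ITS, rested overnight before pin transfer of compound. After two days' incubation, ATP-dependent luminescence was recorded and curve-fitted.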

Assay [4] is described as follows: Quantitative highthroughput screen to assess conditional lethalithy of NOMO1 cells grown in RPMI1640 with untreated serum (RPMI+s) (AID 1963876).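 For Viability: 100% = DMSO wells and 0% = empty wells without cells.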 Note: nearly all actives have a fitted effect of over 35% in size. In a few lines: (§1)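 Each medium arm—HPLM with 10% dialyzed FBS, or RPMI1640 with 5 mM glucose and 10% untreated or dialyzed FBS—was screened against an 11-point, 3-fold compound titration for 48 h at 37 °C, with CellTiter-Glo luminescence as endpoint.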

A short description of assay [5]: Quantitative highthroughput screen to assess conditional lethalithy of NOMO1 cells grown in RPMI1640 with dialyzed fetal bovine serum (RPMI+ds) (AID 1963877).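 For Viability: series mostly up to about 46 µM; 100% = DMSO control wells and 0% = empty wells.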 Note: nearly all actives have a fitted effect of over 30% in size. In a few lines: as §1
Assay [6] can be described thus: Quantitative highthroughput screen to assess conditional lethalithy of NOMO1 cells grown in Human Plasma-Like Medium with dialyzed fetal bovine serum (HPLM+ds) (AID 1963878).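 For Viability: 100% = DMSO wells and 0% = empty wells on each plate.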 Note: nearly all actives have a fitted effect of over 35% in size. In a few lines: as §1
Assay [7] in a line: Quantitative highthroughput screen to assess conditional lethalithy of P12 Ichikawa cells grown in Human Plasma-Like Medium with dialyzed fetal bovine serum (HPLM+ds) (AID 1963879). For Viability: series mostly up to about 46 µM. Note: nearly all actives have a fitted effect of over 35% in size. Particulars: Potency: viability. In a few lines:
as §1

The nature of assay [8]: Quantitative highthroughput screen to assess conditional lethalithy of P12 Ichikawa cells grown in RPMI1640 with dialyzed fetal bovine serum (RPMI+ds) (AID 1963880).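 For Viability: 100% = DMSO wells and 0% = empty wells on each plate.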 Note: nearly all actives have a fitted effect of over 35% in size. Particulars: Potency: P12-Ichikawa viability. An outline of the steps: as §1
The nature of assay [9]: Quantitative highthroughput screen to assess conditional lethalithy of P12 Ichikawa cells grown in RPMI1640 with untreated serum (RPMI+s) (AID 1963881).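 For Viability: series mostly up to about 46 µM; 100% = DMSO wells and 0% = empty wells without cells.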 Note: nearly all actives have a fitted effect of over 35% in size. The settings on record: Potency: viability. In a few lines: as §1
Assay [10] can be described thus: Quantitative highthroughput screen to assess conditional lethalithy of SEM cells grown in Human Plasma-Like Medium with dialyzed fetal bovine serum (HPLM+ds) (AID 1963882). For Viability: series mostly up to about 46 µM. Note: nearly all actives have a fitted effect of over 35% in size. In a few lines:
as §1

Assay [11] can be described thus: Quantitative highthroughput screen to assess conditional lethalithy of SEM cells grown in RPMI1640 with unreated serum (RPMI+s) (AID 1963883).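 For Viability: 100% = DMSO wells and 0% = empty wells without cells.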 Note: nearly all actives have a fitted effect of over 35% in size. In a few lines: as §1
Assay [12] can be described thus: Quantitative highthroughput screen to assess conditional lethalithy of SEM cells grown in RPMI1640 with dialyzed fetal bovine serum (RPMI+ds) (AID 1963884).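 For Viability: series mostly up to about 46 µM; 100% = DMSO control wells and 0% = empty wells without cells.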 Note: nearly all actives have a fitted effect of over 35% in size. An outline of the steps:
as §1

Assay [13] is described as follows: Cellular viability qHTS for adrenocortical cancer (ACC) cell line SW-13 (AID 1963989).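 For activity (max response): cells grown in serum-free medium with ITS supplement; % is set by controls: 0 for no effect and ±100 for the full control effect.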 Note: nearly all actives have a fitted effect of over 65% in size. The settings on record: SW-13 ACC cells viability, CellTiter-Glo, 48 h; activity (max response): stronger effect = lower value. In a few lines: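 IC50 and maximal-response values come from four-parameter logistic fits of titration data. SW-13 cells in serum-free medium received compounds (up to 46 uM final) for 48 h before CellTiter-Glo luminescence.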
Potency is the fitted concentration of half-maximal effect.

On to `O=C(CCN1CCC(c2ccccc2)C1)c1ccc2c(c1)OCCO2` (stereo not given), for which the figures for the Potency in assay [1], in [2] and in [3] were 7.5 µM (active), 10.6 µM (active) and 6.51 µM (active), respectively.
`C[C@H](NC(=O)Cc1cc(F)cc(F)c1)C(=O)N[C@@H]1C(=O)N(C)c2ccccc2-c2ccccc21`: the Potency entry in [1] is “inactive”. In addition, the Potency was 11.8 µM (active) in [4]; 14.8 µM (active) in assay [5]; 4.69 µM (active) in assay [6]; 2.64 µM (active) in assay [7]; 7.43 µM (active) in assay [8]; 7.43 µM (active) in assay [9]. The Potency in [10] was 4.18 µM (active); in assay [11], 1.18 µM (active); in assay [12] it was 3.32 µM (active). Moreover, in [13], the activity (max response) is -7.45%.
For the molecule `Nc1c2ccccc2nc2ccccc12`, the Potency was 2.99 µM (active) in assay [1], 3.76 µM (active) in assay [2] and 7.31 µM (active) in assay [3].
The like results for `COC(=O)C1=C(C)NC(COC(N)=O)=C(C(=O)OC(C)C)C1c1cccc(Cl)c1Cl` (stereo not given) were, in that order, 21.1 µM (active), 14.6 µM (active) and 20.6 µM (active).
On to `Cc1[nH]c(/C=C2\C(=O)Nc3ccc(S(=O)(=O)Cc4c(Cl)cccc4Cl)cc32)c(C)c1C(=O)N1CCC[C@@H]1CN1CCCC1`, for which the Potency was 0.934 µM (active) in assay [1], 1.86 µM (active) in assay [2] and 7.08 µM (active) in [3].
For `Cc1ccc(C(=O)c2cc(O)c(O)c([N+](=O)[O-])c2)cc1`, the Potency is 20.9 µM (active) in assay [1]; 23.1 µM (active) and 31.6 µM (active) in assay [3]. The Potency result in [4], in assay [5], in assay [6], in [7], in assay [8] and in [9] was “inactive” throughout. For the same molecule, the Potency entry in assay [10], in assay [11] and in assay [12] was “inactive” throughout.
In the case of `COC(=O)c1ccc2c(C(=Nc3ccc(N(C)C(=O)CN4CCN(C)CC4)cc3)c3ccccc3)c(O)[nH]c2c1`, the Potency is 32.6 nM (active) and 37.2 nM (active) in assay [1]; 7.08 µM (active) in assay [13]; 10 µM (active) in [3]. Besides, the Potency entry in assay [4], in assay [5], in assay [6], in assay [7], in assay [8] and in assay [9] was “inactive” each time.
For the molecule `Clc1ccc(C(c2ccccc2Cl)C(Cl)Cl)cc1` (stereo not given), the Potency entry in [1], in [4], in assay [5], in [6], in assay [7] and in assay [8] was “inactive” each time. For the same molecule, in assay [9], the Potency entry is “inactive”. Also, the activity (max response) in [13] was -27.3%. Moreover, the Potency in [3] was 13 µM (active).
With `CCCc1nc(C)c2c(=O)[nH]c(-c3cc(S(=O)(=O)N4CCN(CC)CC4)ccc3OCC)nn12`, the Potency result in assay [1] and in assay [3] was “inactive” throughout. In addition, the Potency in assay [4] was 9.35 µM (active); in assay [5], 9.35 µM (active); in [6], 9.35 µM (active); in assay [7], 16.6 µM (active); in [8], 9.35 µM (active); in [9], 10.5 µM (active). Moreover, the Potency was 11.8 µM (active) in [10], 9.35 µM (active) in assay [11] and 7.43 µM (active) in [12]. Further, the activity (max response) in assay [13] is -1.6% and 3.7%.
As to `CC1=NN(c2ccccc2)C(=O)C1`, the Potency in assay [1] is 11.9 µM (active). In addition, the Potency result in assay [4], in [5], in assay [6], in assay [8], in assay [9] and in assay [10] was “inactive” throughout. For the same molecule, the Potency entry in [11], in assay [12] and in [3] was “inactive” each time. Besides, the activity (max response) in assay [13] was 8.8% and -4.32%.
